{
  "source": "PubChem BioAssay AID1159606",
  "about": "(Sanford-Burnham Center for Chemical Genomics, 2016)",
  "note": "About 7,300 (2%) of roughly 360,000 compounds were called active. The list comes from a sample in which actives are over-represented; it also holds similar structures and randomly drawn compounds. Unmarked numbers belong to inactive results. No stated cut-off is given here; in the data, active means inhibition above about 50%; inactive means the rest.",
  "data": [
    {"experiment": "blockers of TWEAK-induced Fn14 reporter activity – luciferase reporter cells, uHTS, primary screen (AID 1159606)", "details": "TWEAK-stimulated Fn14 reporter cells, luciferase luminescence, 8 h; at 10 µM; hits give high values", "values": [
      {"smiles": "CCNC(=S)Nc1ccc2c(c1)c(=O)n(C)n2Cc1ccc(Cl)cc1", "inhibition": "10.2%"},
      {"smiles": "CCCC(NC(=O)c1ccco1)c1nc2ccccc2[nH]1", "note": "(stereo unspecified)", "inhibition": "19.6%"},
      {"smiles": "COc1cccc(N(CC(=O)NC2CCCCCC2)S(=O)(=O)c2ccccc2)c1", "inhibition": "-34.4%"},
      {"smiles": "O=C1CCCCC1Sc1ccc(Cl)cc1[N+](=O)[O-]", "note": "(stereo unspecified)", "inhibition": "5.84%"},
      {"smiles": "COC(=O)CCCCC1=CCC2C(=O)C=C(O)C2C1", "note": "(stereo unspecified)", "inhibition": "-0.75%"},
      {"smiles": "CCOc1ccc(Nc2nc(Cl)nc(N3CCN(c4ccc(OC)cc4)CC3)n2)cc1", "inhibition": "1.18%"},
      {"smiles": "C=CCC[C@@H](CCCCC)OC(=O)/C=C/[C@@H](O)[C@H](O)C[C@H](O)CC=C", "inhibition": "2.81%"},
      {"smiles": "COC(=O)Cc1[nH]n(-c2nc3ccccc3s2)c(=O)c1C(C)=Nc1ccc(OC)cc1", "inhibition": "101% (active)"},
      {"smiles": "O=C(CN1C(=O)CSC1=O)N1CCCC(Nc2ccc(F)cc2)C1", "note": "(stereo unspecified)", "inhibition": "89.2% (active)"},
      {"smiles": "C/C=C(/C)C(=O)OC1Cc2c(ccc3ccc(=O)oc23)OC1(C)C", "note": "(stereo unspecified)", "inhibition": "94.7% (active)"},
      {"smiles": "CC(=NC1CCN(Cc2ccccc2)CC1)c1c(O)[nH]c(=O)[nH]c1=O", "inhibition": "0.57%"},
      {"smiles": "C=CCSc1nsc(NC(=O)Nc2cccc(C(C)=O)c2)n1", "inhibition": "91% (active)"},
      {"smiles": "O=c1c2c(nc3cc(-c4cccc(Cl)c4)[nH]n13)CCCC2", "inhibition": "75.5% (active)"},
      {"smiles": "COc1ccc(OC)c(C(=O)c2coc3ccc(OC)cc23)c1", "inhibition": "67.6% (active)"},
      {"smiles": "O=C(Cn1nnc2ccccc2c1=O)Nc1cc(C(F)(F)F)ccc1N1CCOCC1", "inhibition": "1.74%"},
      {"smiles": "COc1ccc(C2CC(c3cccc(OC)c3)=NN2c2ccc(S(N)(=O)=O)cc2)cc1", "note": "(stereo unspecified)", "inhibition": "-3.98%"},
      {"smiles": "Cc1ccc2nc(-c3ccc(Br)cc3)cn2c1", "inhibition": "98.8% (active)"},
      {"smiles": "O=C(CCC(=O)OCc1cccc(C(=O)Oc2ccccc2)c1)Nc1cccc2ccccc12", "inhibition": "-15.2%"},
      {"smiles": "CC(C)NC(=O)Nc1cccc2c1O[C@@H](CN(C)S(=O)(=O)c1ccc(F)cc1)[C@@H](C)CN([C@H](C)CO)C2=O", "inhibition": "3.62%"},
      {"smiles": "O=C(CN1C(=O)NC(Cc2c[nH]c3ccccc23)C1=O)Nc1ccccc1C(F)(F)F", "note": "(stereo unspecified)", "inhibition": "29.8%"},
      {"smiles": "CCCCOCCCNC(=O)C[C@@H]1C[C@@]2(C(=O)OC)CCCCC=C2N(CCC2=CCCCC2)C1=O", "inhibition": "11%"},
      {"smiles": "CC1(C)Oc2ccc3ccc(=O)oc3c2/C(=N/O)C1=O", "inhibition": "3.76%"},
      {"smiles": "Cc1ccc(NC(=O)N2CCSc3ccccc32)cc1", "inhibition": "-12.4%"},
      {"smiles": "Cc1cc(C)c(S(=O)(=O)NN=C2c3ccccc3[C@H]3Cc4csc[n+]4[C@@H]23)c(C)c1", "inhibition": "13.8%"},
      {"smiles": "Cc1ccc(N(CC(=O)NC2CCCCC2)C(=O)CCCC(=O)Nc2ccccn2)c(C)c1", "inhibition": "-5.23%"},
      {"smiles": "CC(=O)Nc1cc(-c2ccccc2N(C)C)cn2c(-c3ccc(F)c(Cl)c3)cnc12", "inhibition": "-9.86%"},
      {"smiles": "CCN(CC)S(=O)(=O)c1ccc(C(=O)N2CCN(C3=NS(=O)(=O)c4ccccc43)CC2)cc1", "inhibition": "-0.95%"},
      {"smiles": "COc1ccc(C(=O)NC2CCCc3c2cnn3-c2cccc(C)c2C)c(OC)n1", "note": "(stereo unspecified)", "inhibition": "57.5% (active)"},
      {"smiles": "C=CCSc1nc2c(c(=O)[nH]1)C(C(C)C)C(C#N)=C(N)O2", "note": "(stereo unspecified)", "inhibition": "-24.9%"},
      {"smiles": "CC(C)CCOc1ccc(C(=O)C[N+]2(C)CCOCC2)cc1", "inhibition": "-7.15%"},
      {"smiles": "O=C(NCC(c1cccs1)N1CCOCC1)c1cc(Cl)ccc1[N+](=O)[O-]", "note": "(stereo unspecified)", "inhibition": "7.3%"},
      {"smiles": "C=CCC[C@@H](Cc1ccc(F)cc1)C(=O)O[C@H](CNC(=O)[C@H](CC=C)CC(=O)N(CCO)Cc1ccccc1)c1ccccc1", "inhibition": "36.5%"},
      {"smiles": "Cc1ccc(Cn2cc(CN3CC(N4CCN(C)CC4)CS3(=O)=O)nn2)cc1", "note": "(stereo unspecified)", "inhibition": "-2.98%"},
      {"smiles": "CCOc1c2ccc(C(=O)NCc3ccc4c(c3)OCO4)cc2nn1C", "inhibition": "-1.73%"},
      {"smiles": "COc1ccc(N(CC(=O)Nc2ccc(C)cc2C)S(=O)(=O)c2ccccc2[N+](=O)[O-])c(OC)c1", "inhibition": "0.97%"},
      {"smiles": "Cc1nccn1-c1ccc(NC(=O)[C@H]2O[C@@H](n3ccc(=O)[nH]c3=O)[C@H](O)[C@@H]2O)cc1", "inhibition": "-4.03%"},
      {"smiles": "CCCNC(=O)c1cc2c(c(-c3cccc(-c4ccc(C#N)cc4)c3)n1)[C@@H](CCO)N(C(=O)CC)C2", "inhibition": "-20.1%"},
      {"smiles": "Cc1ccc(-n2c(SCC(=O)N3c4ccccc4Sc4ccccc43)nnc2-c2ccncc2)cc1", "inhibition": "20.4%"},
      {"smiles": "CC(=O)c1ccc(NC(=O)C(C)N(C)CC(=O)Nc2ccccc2Cl)cc1", "note": "(stereo unspecified)", "inhibition": "-3.04%"},
      {"smiles": "Cc1ccc(NC(=O)CSc2nn3c(=O)c(C)nnc3s2)cc1Cl", "inhibition": "8.21%"},
      {"smiles": "CC(=O)Nc1ccc(S(=O)(=O)Nc2ccc(N3CCCCC3)cc2)cc1", "inhibition": "84.7% (active)"},
      {"smiles": "O=C(Nc1ccc(N2CCOCC2)cc1)c1cccc2c(-c3ccc(F)c(F)c3)coc12", "inhibition": "-28%"},
      {"smiles": "CC(OC(=O)Cc1ccc(F)cc1)C(=O)N1CCc2ccccc21", "note": "(stereo unspecified)", "inhibition": "-3.73%"},
      {"smiles": "CN1CCN(S(=O)(=O)c2ccc(N3CCN(S(=O)(=O)c4cccs4)CC3)nc2)CC1", "inhibition": "-14.8%"},
      {"smiles": "CCOc1c2ccc(C(=O)NCc3ccc(OC(F)(F)F)cc3)cc2nn1C", "inhibition": "-25.1%"},
      {"smiles": "COc1ccc(-c2c(C)nn3c(N4CCC(C(=O)N5CCCCC5)CC4)cc(C)nc23)cc1OC", "inhibition": "-3.08%"},
      {"smiles": "O=C(NCc1ccccc1)C(=O)NCC1OCCN1S(=O)(=O)c1ccc(Br)cc1", "note": "(stereo unspecified)", "inhibition": "-2.34%"},
      {"smiles": "c1ccc(Cc2c(-c3ccco3)nc3c4ccccc4ccn23)cc1", "inhibition": "57.8% (active)"},
      {"smiles": "Cc1ccc(NS(=O)(=O)c2cc3c(cc2C)NC(=O)CO3)cc1", "inhibition": "8.45%"},
      {"smiles": "O=C1CSC(=S)N1c1ccc(Cl)c(Cl)c1", "inhibition": "49.6%"},
      {"smiles": "Cc1cc2oc(C(=O)Nc3c(C)n(C)n(-c4ccccc4)c3=O)c(C)c2cc1Cl", "inhibition": "4.85%"},
      {"smiles": "COC(=O)c1c(-c2ccc(C)cc2)csc1N", "inhibition": "-2.01%"},
      {"smiles": "Cc1ccc(NC(=O)c2cccc(S(=O)(=O)N3CCCc4ccccc43)c2)nc1", "inhibition": "58.7% (active)"},
      {"smiles": "O=C(Cc1cccc2ccccc12)NCCC1=CCCCC1", "inhibition": "99.4% (active)"},
      {"smiles": "O=C(/C=C/Sc1ncn[nH]1)c1ccc(Cl)cc1", "inhibition": "46.2%"},
      {"smiles": "CC1CCc2sc3nc(N4CCN(CCO)CC4)n4ncnc4c3c2C1", "note": "(stereo unspecified)", "inhibition": "-63.4%"}
    ]}
  ]
}
